Targets with a hit are over-represented here; the source holds about 7,900 in all. About 0.6% of all pairs of compound and target were hits.
What was measured:
Assay in all cases: log2 fold change, soluble protein after heating vs DMSO (PISA); higher = thermal stabilisation; K562 cells, 10 uM, 30 min; active = over 0.2 and 3.5 SD of the protein, either way, in both replicates (recomputed)
erlotinib = compound: C#Cc1cccc(Nc2ncnc3cc(OCCOC)c(OCCOC)cc23)c1 [erlotinib]
Method in brief: (§1)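 Values are thermal stability changes relative to control samples and are taken from duplicates. They are stated as log2 fold changes. Before quantification by TMTpro 16plex LC-MS/MS with equalised channel sums, K562 cells at 2×10^6 cells/mL were treated with 10 μM compound for 30 min, heated in aliquots for 3 min across 48°C-58°C, pooled, extracted in PBS with 0.5% NP-40 at 4°C, and centrifuged at 21,000xg for 90 min to give the soluble supernatant.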

[1] = compound: C/C(=N\NC(=O)C1=CC(=CC=C1)S(=O)(=O)N2CCOCC2)/C3=C(C=CC(=C3)Cl)O
Method in brief: as §1

[2] = compound: C1=CC(=CC=C1C2=NC3=C(N2)C=C(C=C3)C(=O)N)OC4=CC=C(C=C4)Cl
Method in brief: as §1

[3] = compound: C1=CC2=C(C=CC(=C2)/C=C\3/C(=O)NC(=NCC4=CC=CS4)S3)N=C1
Method in brief: as §1

[4] = compound: C1=CC2=NC=CN=C2C=C1/C=C/3\C(=O)NC(=O)S3
Method in brief: as §1

[5] = compound: C1=CC=C(C=C1)C2=NC(=C(N2)C3=CC=NC=C3)C4=CC(=C(C=C4)Cl)O
Method in brief: as §1

[6] = compound: C1=CC=C2C(=C1)C3=NNC4=CC=CC(=C43)C2=O
Method in brief: as §1

[7] = compound: C1CCN(C1)C(=O)NC2=CC=CC(=C2)NC3=NC=C(C(=N3)NCCC4=CN=CN4)Br
Method in brief: as §1

[8] = compound: C1CN(CCC1(CC2=CC=C(C=C2)Cl)N)C3=NC=NC4=C3C=CN4
Method in brief: as §1

[9] = compound: C1=CC(=C(C=C1Cl)C2=NC3=NC=CN=C3C(=N2)NC4=CC=NC=C4)F
Method in brief: as §1

Measured: log2 fold change

PAFAH2 (UniProt Q99487)
inactive: erlotinib -0.004 | [1] 0.138 | [2] -0.018 | [3] -0.144 | [4] -0.02 | [5] -0.008 | [6] 0.011 | [7] -0.017 | [8] 0.08

NME2P1 (UniProt O60361)
inactive: erlotinib 0.147 | [1] 0.012 | [9] 0.147 | [2] 0.03 | [3] 0.04 | [4] 0.137 | [5] -0.163 | [6] 0.026 | [7] 0.076 | [8] 0.078

ORC3 isoform 2 (UniProt Q9UBD5)
inactive: erlotinib 0.134 | [1] -0.068 | [9] -0.024 | [2] -0.021 | [3] 0.214 | [4] 0.042 | [5] 0.013 | [6] 0.072 | [7] -0.013 | [8] 0.07

OSBPL3 (UniProt Q9H4L5)
inactive: [1] 0.15 | [9] -0.147 | [2] 0.165 | [3] 0.094 | [5] 0.255 | [6] 0.16 | [7] -0.021 | [8] -0.078
active: erlotinib 1.67

NFYB (UniProt P25208)
inactive: erlotinib 0.092 | [1] -0.102 | [2] -0.153 | [3] -0.047 | [4] 0.064 | [5] -0.036 | [6] -0.045 | [7] 0.01 | [8] -0.069

NMT2 (UniProt O60551)
active: [8] -0.369
inactive: erlotinib 0.028 | [1] 0.031 | [9] 0.007 | [2] 0.004 | [3] 0.062 | [4] 0.032 | [5] -0.043 | [6] 0.021 | [7] 0.041

MORC2 (UniProt Q9Y6X9)
UniProt Q9Y6X9, sequence (Q9Y6X9 whole entry, looked up): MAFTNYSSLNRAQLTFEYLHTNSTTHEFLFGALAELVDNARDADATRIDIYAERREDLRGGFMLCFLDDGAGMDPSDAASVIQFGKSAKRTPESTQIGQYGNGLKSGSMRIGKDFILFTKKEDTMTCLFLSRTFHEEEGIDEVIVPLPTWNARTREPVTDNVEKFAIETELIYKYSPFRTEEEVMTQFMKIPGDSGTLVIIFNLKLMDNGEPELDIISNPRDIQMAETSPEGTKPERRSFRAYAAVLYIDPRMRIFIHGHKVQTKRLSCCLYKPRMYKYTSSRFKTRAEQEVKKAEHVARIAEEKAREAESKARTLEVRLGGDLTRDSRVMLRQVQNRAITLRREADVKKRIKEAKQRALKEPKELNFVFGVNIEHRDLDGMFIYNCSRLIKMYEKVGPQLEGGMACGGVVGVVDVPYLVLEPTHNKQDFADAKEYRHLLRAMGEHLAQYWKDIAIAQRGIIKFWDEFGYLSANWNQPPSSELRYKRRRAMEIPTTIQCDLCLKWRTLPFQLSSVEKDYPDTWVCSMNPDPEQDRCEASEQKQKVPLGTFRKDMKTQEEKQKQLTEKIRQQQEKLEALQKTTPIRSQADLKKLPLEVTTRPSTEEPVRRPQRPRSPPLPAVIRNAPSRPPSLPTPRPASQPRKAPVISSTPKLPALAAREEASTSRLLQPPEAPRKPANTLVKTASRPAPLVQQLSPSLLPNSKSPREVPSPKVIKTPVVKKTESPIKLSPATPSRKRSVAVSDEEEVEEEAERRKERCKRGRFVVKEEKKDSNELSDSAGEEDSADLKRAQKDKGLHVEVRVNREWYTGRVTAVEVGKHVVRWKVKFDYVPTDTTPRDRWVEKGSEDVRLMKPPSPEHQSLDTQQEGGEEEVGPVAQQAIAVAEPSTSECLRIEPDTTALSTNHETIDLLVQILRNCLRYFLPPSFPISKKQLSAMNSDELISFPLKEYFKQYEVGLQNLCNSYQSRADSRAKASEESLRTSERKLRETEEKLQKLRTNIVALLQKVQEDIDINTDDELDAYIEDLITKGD
inactive: erlotinib 0.105 | [1] 0.033 | [9] -0.027 | [2] 0.051 | [3] 0.148 | [4] -0.097 | [6] 0.421

NACC1 (UniProt Q96RE7)
UniProt Q96RE7, sequence (Q96RE7 whole entry, looked up): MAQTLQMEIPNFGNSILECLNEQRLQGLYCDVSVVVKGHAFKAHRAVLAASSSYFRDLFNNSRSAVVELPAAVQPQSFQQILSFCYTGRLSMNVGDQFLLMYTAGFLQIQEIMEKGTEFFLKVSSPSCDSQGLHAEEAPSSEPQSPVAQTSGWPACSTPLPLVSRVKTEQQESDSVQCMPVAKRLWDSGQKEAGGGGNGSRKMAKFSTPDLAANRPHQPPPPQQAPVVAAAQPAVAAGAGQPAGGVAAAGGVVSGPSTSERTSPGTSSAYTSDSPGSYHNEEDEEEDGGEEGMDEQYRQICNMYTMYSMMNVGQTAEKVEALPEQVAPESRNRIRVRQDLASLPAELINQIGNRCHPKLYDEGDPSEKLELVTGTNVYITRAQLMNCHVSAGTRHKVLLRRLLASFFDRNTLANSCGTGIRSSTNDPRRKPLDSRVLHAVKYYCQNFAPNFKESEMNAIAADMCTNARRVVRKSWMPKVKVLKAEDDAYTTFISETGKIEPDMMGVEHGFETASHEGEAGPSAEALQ
inactive: erlotinib 0.134 | [1] 0.242 | [9] 0.065 | [2] -0.034 | [3] -0.017 | [4] 0.05 | [5] -0.02 | [6] -0.08 | [7] -0.059 | [8] -0.01

MRPS5 (UniProt P82675)
inactive: erlotinib -0.077 | [1] 0.038 | [9] 0.009 | [2] 0.193 | [3] 0.007 | [4] -0.008 | [5] 0.027 | [6] 0.158 | [7] -0.035 | [8] -0.085

NUMA1 (UniProt Q14980)
inactive: erlotinib -0.03 | [1] -0.006 | [9] -0.109 | [2] 0.017 | [3] 0.02 | [4] 0.019 | [5] 0.031 | [6] -0.054 | [7] -0.055 | [8] -0.211

MSH3 (UniProt P20585)
inactive: erlotinib 0.009 | [1] 0.031 | [9] 0.068 | [2] 0.017 | [3] 0.017 | [4] 0.03 | [5] 0.004 | [6] -0.039 | [7] 0.008 | [8] -0.045

MRPS12 (UniProt O15235)
inactive: erlotinib -0.013 | [1] 0.008 | [9] -0.13 | [2] 0.095 | [3] -0.052 | [4] 0.018 | [5] 0.099 | [6] 0.165 | [7] 0.025 | [8] -0.063

NUP205 (UniProt Q92621)
inactive: erlotinib 0.047 | [1] 0.131 | [9] -0.1 | [2] -0.031 | [3] 0.068 | [4] 0 | [5] 0.016 | [6] -0.146 | [7] -0.063 | [8] -0.017

MXRA7 isoform 3 (UniProt P84157)
inactive: [5] -0.08

NEU3 isoform 2 (UniProt Q9UQ49)
inactive: erlotinib 0.164 | [2] 0

MOB3B (UniProt Q86TA1)
UniProt Q86TA1, sequence (Q86TA1 whole entry, looked up): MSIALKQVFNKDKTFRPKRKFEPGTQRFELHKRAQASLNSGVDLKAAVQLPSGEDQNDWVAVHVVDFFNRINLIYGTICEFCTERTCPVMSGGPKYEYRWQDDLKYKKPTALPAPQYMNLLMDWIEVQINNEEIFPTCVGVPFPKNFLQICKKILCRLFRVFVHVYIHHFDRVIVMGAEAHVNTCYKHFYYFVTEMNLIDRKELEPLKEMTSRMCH
inactive: erlotinib -0.305 | [1] 0.302 | [2] -0.271 | [3] 0.24 | [4] -0.056 | [6] -0.092 | [7] -0.186 | [8] 0.059

NA, A0A1W2PSA9
inactive: [1] -0.065 | [3] -0.111 | [5] -0.008 | [6] -0.104 | [7] 0.101 | [8] -0.086

MYSM1 (UniProt Q5VVJ2)
inactive: [4] 0.173 | [5] 0.37

MLH1 (UniProt P40692)
inactive: [1] 0.027 | [9] 0.077 | [3] -0.038 | [4] 0.096 | [6] 0.053 | [7] -0.165 | [8] 0.039

MON1A (UniProt Q86VX9)
inactive: erlotinib -0.119 | [9] 0.022 | [2] 0 | [4] -0.262 | [5] -0.017 | [7] 0 | [8] 0.135

NAP1L1 (UniProt B7Z9C2)
inactive: erlotinib 1.01 | [1] 0.122 | [2] -0.051 | [3] 0.156 | [4] 0.175 | [6] -0.178

OAF (UniProt Q86UD1)
inactive: erlotinib -0.115 | [2] 0.05 | [5] -0.174

NA (UniProt J3KR12)
inactive: [9] -0.073 | [4] 0.254 | [5] 0.075

OXR1 isoform 2 (UniProt Q8N573)
inactive: [1] 0.137 | [9] -0.362 | [3] -0.034 | [5] -0.056 | [6] 0.068 | [7] 0.02 | [8] -0.022

NA isoform 3 (UniProt Q4G0T1)
inactive: erlotinib 0.019 | [1] 0 | [2] 0.01 | [3] 0.11 | [4] -0.035 | [5] 0.014 | [6] 0.047 | [7] 0.058 | [8] 0.071

MOB2 isoform 3 (UniProt Q70IA6)
inactive: erlotinib 0.029 | [9] -0.077 | [2] -0.001 | [4] 0.06 | [5] 0.025 | [7] 0.135 | [8] -0.22

ORC3 (UniProt Q9UBD5)
inactive: [1] 0.097 | [3] -0.104 | [6] 0.105

NIPSNAP3B (UniProt Q9BS92)
UniProt Q9BS92, sequence (Q9BS92 whole entry, looked up): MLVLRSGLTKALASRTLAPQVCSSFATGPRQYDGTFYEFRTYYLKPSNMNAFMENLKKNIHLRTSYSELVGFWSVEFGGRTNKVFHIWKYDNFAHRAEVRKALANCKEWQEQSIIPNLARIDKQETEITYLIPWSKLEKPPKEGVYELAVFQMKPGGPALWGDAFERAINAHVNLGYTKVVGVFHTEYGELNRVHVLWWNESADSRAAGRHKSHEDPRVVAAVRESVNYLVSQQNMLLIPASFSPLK
inactive: erlotinib -0.061 | [1] -0.014 | [2] -0.071 | [3] -0.159 | [4] 0.031 | [6] 0.007 | [7] 0.008 | [8] 0.051

MYLK (UniProt Q15746)
inactive: erlotinib 0.25 | [2] -0.146 | [4] -0.005 | [5] 0.291 | [7] 0.008 | [8] -0.066

P4HA2 (UniProt O15460)
active: [9] -0.548
inactive: erlotinib -0.075 | [2] 0.034 | [4] -0.025 | [5] -0.02 | [7] -0.016 | [8] -0.035

NPC1L1 (UniProt Q9UHC9)
inactive: [1] 0.006 | [3] 0.073 | [4] 0.143 | [6] -0.02 | [7] 0 | [8] -0.033

MYH16 (UniProt Q9H6N6)
inactive: erlotinib -0.044 | [1] 0.102 | [2] 0.049 | [3] -0.21 | [4] 0.284 | [6] 0.044 | [7] -0.089 | [8] -0.082

MTHFD1, A0A384N5Y3
inactive: [1] 0.056 | [9] 0.081 | [3] 0.146 | [4] -0.06 | [5] 0.036 | [6] 0.01 | [7] -0.004 | [8] 0.033

MMADHC (UniProt Q9H3L0)
UniProt Q9H3L0, sequence (Q9H3L0 whole entry, looked up): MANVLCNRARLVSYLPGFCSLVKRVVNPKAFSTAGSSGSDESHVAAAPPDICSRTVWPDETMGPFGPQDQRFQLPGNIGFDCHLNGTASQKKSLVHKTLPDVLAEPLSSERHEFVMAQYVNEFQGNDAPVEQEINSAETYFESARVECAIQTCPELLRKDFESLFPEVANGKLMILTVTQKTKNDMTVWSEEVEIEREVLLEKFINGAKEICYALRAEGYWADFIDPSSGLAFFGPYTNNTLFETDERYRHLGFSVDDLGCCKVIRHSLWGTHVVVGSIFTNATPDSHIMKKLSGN
inactive: erlotinib 0.088 | [1] -0.002 | [2] -0.034 | [3] -0.031 | [4] -0.105 | [5] -0.039 | [6] 0.073 | [7] 0.014 | [8] 0.083

NIPSNAP2 (UniProt C9J7B1)
inactive: [1] -0.171 | [3] -0.16 | [4] 0.057 | [6] -0.138

NDUFA7 (UniProt M0R0N0)
inactive: erlotinib 0.101 | [2] -0.051 | [4] 0.015

NUDT6 (UniProt P53370)
UniProt P53370, sequence (P53370 whole entry, looked up): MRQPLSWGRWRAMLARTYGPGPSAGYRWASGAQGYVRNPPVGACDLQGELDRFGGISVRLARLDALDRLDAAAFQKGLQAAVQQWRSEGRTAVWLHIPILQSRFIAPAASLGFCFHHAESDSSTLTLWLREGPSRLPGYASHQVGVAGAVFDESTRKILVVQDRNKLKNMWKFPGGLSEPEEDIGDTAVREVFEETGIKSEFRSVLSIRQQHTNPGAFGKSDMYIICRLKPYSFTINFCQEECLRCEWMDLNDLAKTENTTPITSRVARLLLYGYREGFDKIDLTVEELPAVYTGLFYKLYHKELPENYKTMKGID
inactive: erlotinib -0.022 | [9] 0.155 | [2] 0.103 | [5] -0.12 | [7] 0.121 | [8] 0.35

NUDT7 (UniProt P0C024)
inactive: erlotinib -0.246 | [9] -0.282 | [2] 0.148 | [4] -0.066 | [5] -0.118 | [7] 0.158 | [8] -0.024

NA (UniProt B2RBV5)
inactive: [9] -0.068 | [4] -0.015

NA, A0A494C071
inactive: [1] 0 | [9] 0.197 | [3] -0.005 | [4] 0.079 | [6] -0.018 | [7] 0.136 | [8] 0.114

MRFAP1 (UniProt Q9Y605)
inactive: erlotinib -0.007 | [1] -0.019 | [2] -0.013 | [3] -0.334 | [4] 0.014 | [5] -0.045 | [6] 0.141 | [7] -0.162 | [8] -0.106

NKTR (UniProt P30414)
inactive: erlotinib 0.597 | [2] 0.028 | [4] -0.149

NCOA5 (UniProt Q9HCD5)
UniProt Q9HCD5, sequence (Q9HCD5 whole entry, looked up): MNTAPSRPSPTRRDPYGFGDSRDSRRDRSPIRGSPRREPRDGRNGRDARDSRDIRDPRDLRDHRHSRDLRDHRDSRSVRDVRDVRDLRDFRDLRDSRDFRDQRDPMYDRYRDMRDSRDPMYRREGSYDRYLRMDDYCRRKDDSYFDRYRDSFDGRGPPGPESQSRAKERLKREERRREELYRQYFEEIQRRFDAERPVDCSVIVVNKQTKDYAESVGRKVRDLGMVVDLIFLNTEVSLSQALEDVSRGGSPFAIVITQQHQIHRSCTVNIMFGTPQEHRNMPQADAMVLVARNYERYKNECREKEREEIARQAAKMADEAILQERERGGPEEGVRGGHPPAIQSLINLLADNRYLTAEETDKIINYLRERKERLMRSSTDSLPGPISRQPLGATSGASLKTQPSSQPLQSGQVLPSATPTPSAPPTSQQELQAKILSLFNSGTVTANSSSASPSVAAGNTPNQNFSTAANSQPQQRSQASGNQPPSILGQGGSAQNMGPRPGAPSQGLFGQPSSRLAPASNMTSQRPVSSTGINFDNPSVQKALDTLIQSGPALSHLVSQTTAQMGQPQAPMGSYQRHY
inactive: erlotinib -0.057 | [2] 0.156 | [5] -0.094

NOS1AP (UniProt O75052)
inactive: erlotinib 0.134 | [9] 0.517 | [2] -0.006 | [4] -0.02 | [5] -0.248 | [7] -0.208
active: [8] 1.09

OVCA2 (UniProt Q8WZ82)
UniProt Q8WZ82, sequence (Q8WZ82 whole entry, looked up): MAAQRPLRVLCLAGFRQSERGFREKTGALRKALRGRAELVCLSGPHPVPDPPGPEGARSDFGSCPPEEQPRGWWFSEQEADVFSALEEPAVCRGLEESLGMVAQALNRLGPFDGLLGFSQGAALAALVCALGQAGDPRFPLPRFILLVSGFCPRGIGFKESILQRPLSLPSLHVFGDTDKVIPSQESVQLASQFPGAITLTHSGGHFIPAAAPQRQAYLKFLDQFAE
inactive: [1] 0.23 | [3] 0.108 | [4] 0.268 | [5] -0.044 | [6] -0.131

NOLC1 isoform 3 (UniProt Q14978)
inactive: erlotinib 0.002 | [2] 0.183

MITF (UniProt O75030)
inactive: erlotinib -0.021 | [1] -0.015 | [2] 0.041 | [3] -0.011 | [6] 0.047

MRM2 (UniProt Q9UI43)
inactive: erlotinib 0.023 | [1] 0.182 | [2] 0.031 | [3] 0.185 | [6] 0.121 | [7] -0.017 | [8] -0.002

NCBP2AS2 (UniProt Q69YL0)
UniProt Q69YL0, sequence (Q69YL0 whole entry, looked up): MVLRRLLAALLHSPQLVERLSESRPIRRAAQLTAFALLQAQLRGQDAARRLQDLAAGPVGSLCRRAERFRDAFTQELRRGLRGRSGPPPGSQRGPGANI
inactive: erlotinib 0.033 | [1] 0.104 | [2] 0.054 | [3] 0 | [4] 0.106 | [5] -0.029 | [6] 0.148 | [7] 0.048 | [8] 0.113

MSANTD2 (UniProt Q6P1R3)
UniProt Q6P1R3, sequence (Q6P1R3 whole entry, looked up): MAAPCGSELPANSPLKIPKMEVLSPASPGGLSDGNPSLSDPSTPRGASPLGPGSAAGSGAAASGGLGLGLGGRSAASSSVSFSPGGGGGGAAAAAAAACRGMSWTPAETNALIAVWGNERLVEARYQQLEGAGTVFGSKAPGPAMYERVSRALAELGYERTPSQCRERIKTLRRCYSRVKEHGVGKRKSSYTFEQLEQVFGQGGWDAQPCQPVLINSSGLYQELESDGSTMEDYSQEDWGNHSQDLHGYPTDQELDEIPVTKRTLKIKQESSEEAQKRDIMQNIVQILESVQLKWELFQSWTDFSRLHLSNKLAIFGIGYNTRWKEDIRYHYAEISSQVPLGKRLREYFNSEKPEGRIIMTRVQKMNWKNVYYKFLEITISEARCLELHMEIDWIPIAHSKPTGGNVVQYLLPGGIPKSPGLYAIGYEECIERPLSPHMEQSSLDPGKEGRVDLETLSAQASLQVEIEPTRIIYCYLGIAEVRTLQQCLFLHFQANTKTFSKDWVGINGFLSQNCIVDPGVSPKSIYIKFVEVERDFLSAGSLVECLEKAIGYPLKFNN
inactive: [9] 0.012 | [7] -0.081 | [8] -0.052

MPHOSPH8 isoform 2 (UniProt Q99549)
UniProt Q99549, sequence (Q99549 whole entry, looked up): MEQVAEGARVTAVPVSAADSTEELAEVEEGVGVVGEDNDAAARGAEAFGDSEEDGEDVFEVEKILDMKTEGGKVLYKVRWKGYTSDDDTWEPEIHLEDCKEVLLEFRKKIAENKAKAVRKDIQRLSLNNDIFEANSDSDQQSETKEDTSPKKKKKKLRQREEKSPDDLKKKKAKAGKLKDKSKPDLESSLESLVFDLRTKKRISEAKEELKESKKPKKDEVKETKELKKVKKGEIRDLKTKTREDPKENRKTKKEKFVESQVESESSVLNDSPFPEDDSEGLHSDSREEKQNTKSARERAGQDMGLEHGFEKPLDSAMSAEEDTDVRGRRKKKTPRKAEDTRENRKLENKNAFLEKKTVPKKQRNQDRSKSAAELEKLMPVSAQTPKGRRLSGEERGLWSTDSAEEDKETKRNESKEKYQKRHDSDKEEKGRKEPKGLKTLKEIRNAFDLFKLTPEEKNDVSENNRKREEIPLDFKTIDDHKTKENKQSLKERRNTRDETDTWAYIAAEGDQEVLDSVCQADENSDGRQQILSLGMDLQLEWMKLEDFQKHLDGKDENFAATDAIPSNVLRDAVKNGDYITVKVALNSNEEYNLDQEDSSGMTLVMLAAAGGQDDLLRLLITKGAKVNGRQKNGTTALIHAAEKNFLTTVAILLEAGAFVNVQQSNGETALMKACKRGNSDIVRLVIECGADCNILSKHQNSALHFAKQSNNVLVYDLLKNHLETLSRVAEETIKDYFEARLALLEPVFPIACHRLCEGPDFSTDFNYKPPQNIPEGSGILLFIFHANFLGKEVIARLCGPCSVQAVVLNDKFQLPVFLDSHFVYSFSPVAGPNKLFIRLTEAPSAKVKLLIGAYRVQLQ
inactive: [1] 0.033 | [9] 0.24 | [3] -0.044 | [5] -0.055 | [6] -0.086 | [7] -0.02 | [8] -0.065

NA, A0A2R8Y3M9
inactive: [1] -0.335 | [3] 0.355 | [4] 0.132 | [5] -0.072 | [6] -0.137

From the supplement of paper PMC10849652
